# Screens from PubChem BioAssay.
# The list is not random: actives were taken first. Their share in the collection is about 21%.
# NS1 inh = qHTS Assay for Inhibitors of Influenza NS1 Protein Function | AID 2326, 2010 | 270,000 compounds, 0.4% hits | Potency, µM (titrated, usually from 46.1 µM), for inactives: at the top dose activity, positive = more growth; calls by dose curve; further: potency means the concentration at half of the fitted maximal effect; actives are rising curves; nearly all actives have a fitted effect of over 50% in size
#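 A cell-based growth assay was used: compounds that relieve NS1-induced slow growth of budding yeast raise OD600. Assay medium was yeast nitrogen base with ammonium sulphate and -URA supplement, pH 6.0, with 2% galactose.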
# Pf growth 96h = Primary qHTS for delayed death inhibitors of the malarial parasite plastid, 96 hour incubation; P. falciparum luciferase reporter growth, 96 h; Potency, µM (titrated, usually from 28.7 µM), without a hit: at the top dose activity change, negative = inhibition, usual class: inhibitors; 320,000 compounds, 6.9% hits; AID 504834, 2011; further: potency means the concentration at half of the fitted maximal effect; on the % scale 0 is the no-effect control and ±100 the full control effect
#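 Two parasite generations (96 h, 37 C, 5% CO2) of compound exposure in infected erythrocytes (0.05% parasitemia, 2% hematocrit). Luciferase-reporter P. falciparum; decreased luminescence indicates inhibited growth, aimed at apicoplast-acting delayed death.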
# Pf growth 48h = Primary qHTS for delayed death inhibitors of the malarial parasite plastid, 48 hour incubation; P. falciparum luciferase growth in erythrocytes, 48 h; Potency, µM (highest dose often 28.7 µM), for the others: at the highest dose activity change, negative = inhibition, most hits filed as inhibitors; 310,000 compounds, 5.9% hits; further: potency means the concentration at half of the fitted maximal effect; on the % scale 0 is the no-effect control and ±100 the full control effect
#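 First compound was added to culture medium, then infected red cells at 0.1% parasitemia and 2% hematocrit (final). After incubation at 37 C under 5% CO2, luciferase detection reagent was dispensed and light output recorded.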
# Shiga inhibitor = A qHTS for Small Molecule Inhibitors of Shiga Toxin | Vero cells, Shiga toxin protein synthesis inhibition reporter | inhibition, % at 38.7 µM | AID 2315, 2010 | 290,000 compounds, 9.2% hits; in the data active means inhibition mostly above about 28%, no sharp cut-off; inactive means mostly below about 43%; further: 0% is about no effect
# Cycloheximide cs = Cycloheximide Counterscreen for Small Molecule Inhibitors of Shiga Toxin; cell reporter, cycloheximide protein synthesis inhibition counterscreen; max response, %; 300,000 compounds, 12% hits; AID 2314, 2010; in the data active means max response mostly above about 13%, no sharp cut-off; inactive means mostly below about 14%; further: read at 38.3 µM for the half of the compounds with a filed dose; 0% is about no effect
# Numbers without * were called inactive; ? = inconclusive; . = no result given; + = active, no number; [ ] = remark or other dose. Unless noted, the call rests on the fitted dose curve; in most records, active means well fitted inhibition curve with a large enough effect; inconclusive means small, poorly fitted or top-dose-only effect, or another doubt; inactive means no such curve, though single readings can be large or run the other way.
SMILES,NS1 inh,Pf growth 96h,Pf growth 48h,Shiga inhibitor,Cycloheximide cs
O=C(c1noc2c1CCc1ccccc1-2)N1CCOCC1,-4%,25%,78%,43*,36*
CC1(C(=O)O)CCC(C(=O)Nc2ccc(OC(F)(F)Cl)cc2)C1(C)C (centres undefined),-1%,42%,21%,-6,-2
N/C(=N\O)c1ccc(NC(=O)c2cccs2)cc1,-24%,3%,139%,109*,58*
CCOC(=O)N/N=C(\C)c1ccc(Br)cc1,-4%,12µM*,.,65,31*
Cc1nc2scc(C)n2c(=O)c1S(=O)(=O)N1CCN(c2ccc([N+](=O)[O-])cc2)CC1,4%,?,9%,6,-5
O=C(NCc1ccncc1)C(=O)N/N=C/c1ccccc1OCc1ccccc1,.,8%,-12%,25,27
CCn1cc(C(=O)O)c(=O)c2cnc(N3CCN(C(=S)Nc4ccc(F)cc4)CC3)nc21,5%,0.93µM*,?,2,6
CCOCCCNC(=O)Cc1ccc(-n2c(CC)nc3cccnc32)cc1,7%,?,-27%,-9,6
Cc1c(NC(=O)C(C)OC(=O)/C=C/c2ccco2)c(=O)n(-c2ccccc2)n1C (centres undefined),.,-12%,-4%,17,-2
COc1ccc(C(=S)N2CCCCC2)cc1Br,-1%,16%,-10%,11,1
COc1cccc(NC(=O)CN(C)C(=O)c2cc(S(=O)(=O)NCc3ccccc3)ccc2C)c1,-12%,-28%,-14%,-18,7
S=C1NCCc2ccc(Cl)cc2C1c1ccccc1Cl (centres undefined),26%,?,12µM*,2,-2
CCOc1ccccc1NC(=O)Nc1ccncc1,1%,15%,3.3µM*,14,5
COc1ccc(NC(=S)NNc2ccc(S(=O)(=O)Nc3ccccc3C(=O)O)cc2[N+](=O)[O-])cc1,?,-24%,-12%,-14,-3
CC(C)CCOc1ccc(Cl)cc1CN1CCOCC1,-2%,1%,13%,26,10
O=C(Nc1ccsc1C(=O)NC1CCCCC1)c1ccc(F)cc1,-4%,1.7µM*,1.7µM*,-6,-1
O=C(O)CCC(=O)Nc1ccc(C(=O)N2CCCCC2)cc1,-13%,1%,-11%,4,1
COc1cccc(-c2nnc(SC(C(=O)c3c[nH]c4ccccc34)c3ccccc3)n2C)c1 (centres undefined),3%,13µM*,13µM*,-9,-1
NC(=S)N/N=C/c1cccc(Br)c1,-5%,?,-4%,-10,-2
COc1cc(/C=N/NS(=O)(=O)c2ccc3ccccc3c2)ccc1OCCN1CCOCC1,-6%,?,1%,25,18*
COc1ccccc1-c1nc2c(c(SCC(=O)N3CCCCC3)n1)Cc1c(CO)cnc(C)c1O2,16%,1.7µM*,10µM*,-1,-1
CCC(C)[C@H](NC(=O)NCc1ccc(F)cc1)C(=O)O (some centres undefined),3%,43%,86%,-2,-2
Cc1cccnc1NC(=O)CCCN1C(=O)c2ccccc2C1=O,-17%,.,-19%,5,-3
c1ccc(CCn2c(C3CC3)nc3ccccc32)cc1,-63%,3.3µM*,.,-5,-4
C#CC(C)(C)NC(=O)c1ccc(-c2ccccc2F)cc1,-55%,-18%,58%,64*,30*
SMILES,NS1 inh,Pf growth 96h,Pf growth 48h,Shiga inhibitor,Cycloheximide cs
CCOC(=O)c1c(-c2ccc(OC)cc2)oc2ccc(O)cc12,-8%,17%,?,6,-2
CCCn1c(=O)[nH]c(=O)c2c1nc(-c1ccc(C(F)(F)F)cc1)n2CCOC,19%,?,-21%,14,-9
COc1cccc(C(=O)NC2CC(C)(C)Cc3c2cnn3-c2cccc(F)c2)c1OC (centres undefined),-20%,?,-4%,-9,-1
COc1ccccc1CNC(=O)CSc1ccsc1[N+](=O)[O-],.,-4%,90%,85*,43*
CCCC(c1nnnn1Cc1ccco1)N1CCN(c2cc(Cl)ccc2C)CC1 (centres undefined),-40%,155%,10µM*,29,12
CC(C)(CO)Nc1nc(Nc2ccccc2)nc(Nc2ccccc2)n1,-9%,7.4µM*,13µM*,-5,-1
S=C(NCc1cccc(Cl)c1)NCc1ccco1,24%,?,-13%,1,-4
CCOC(=O)c1ccc(NC(=O)N2CCN(Cc3cccc(F)c3)CC2)cc1,-30%,7%,?,-4,-1
c1ccc2c(NCC3CCCO3)nc(N3CCOCC3)nc2c1 (centres undefined),-2%,11%,13%,14,-3
Cc1ccccc1N(CC(=O)NCC1CCCO1)C(=O)CNS(=O)(=O)c1ccc(F)cc1 (centres undefined),-2%,9%,4%,-19,0
O=c1oc2c(O)c(O)cc3c(=O)oc4c(O)c(O)cc1c4c23,-2%,3.7µM*,5.2µM*,-6,-2
CC(C)OP(=O)(OC(C)C)C(NC(=O)c1ccccc1Br)C(N)=O (centres undefined),1%,58%,18%,19,0
Cc1ccc(C(=O)Nc2ccc3c(c2)OCO3)o1,-1%,119%,90%,68*,31*
CCOC(=O)N1CCN(C(=O)COC(=O)Cc2ccc(OC)cc2)CC1,20%,71%,-8%,3,-7
COc1ccc(S(=O)(=O)Nc2ccc(NC(C)=O)cc2)cc1[N+](=O)[O-],1%,-18%,-9%,-6,-1
Nc1ccccc1Nc1cc(-c2cccc(Cl)c2)nn1-c1ccccc1,22%,?,?,+,20*
COc1ccc2cc1Oc1ccc(cc1)CC1c3cc(c(OC)cc3CCN1C)Oc1c(OC)c(OC)c(OC)c3c1C(C2)N(C)CC3 (centres undefined),.,.,.,-11,-3
C=CCC(CC(O)COCCC)C(=O)NNC(=S)Nc1ccccc1 (centres undefined),1%,?,-29%,71*,36*
O=C(Nc1ccc(F)c(Cl)c1)Nc1csc2ccccc12,-5%,?,?,57*,38*
Cc1ccc(-c2nnn(CC(=O)N(Cc3ccco3)C(C(=O)NC(C)(C)C)c3cccs3)n2)o1 (centres undefined),-11%,-9%,15µM*,2,-4
CCc1nnc(NS(=O)(=O)c2ccc(NS(=O)(=O)c3ccc(NC(C)=O)cc3)cc2)s1,11%,29%,.,-12,-2
O=[N+]([O-])c1ccccc1/C=C/C=N/Nc1ccc(S(=O)(=O)Nc2ccc(Cl)cc2)cc1[N+](=O)[O-],.,-7%,12µM*,29,10
CCC(=O)Nc1sc2c(c1C(N)=O)CCN(Cc1ccccc1)C2,-3%,59%,40%,24*,13*
C/C=C/C1=CC(=O)C[C@H](c2ccc3c(c2)OCO3)C1,.,?,-28%,.,.
CCOc1ccc(CN2CCN(Cc3c(C)nn(CC)c3C)CC2CCO)cc1 (centres undefined),-1%,14%,-18%,6,-2
CC1(C)Cc2c(sc3nc(-c4cc5ccccc5o4)n(N)c(=O)c23)CO1,-20%,?,34%,42,19*
O=C(C1=C(O)C(=O)N(CCCN2CCOCC2)C1c1ccccn1)c1cccs1 (centres undefined),-12%,49%,?,43*,75*
